In PubChem BioAssay (NCATS):
Inconclusive results are not listed. Where a call stands in place of a potency, no number is given. Active and inactive are the calls of the source. The call rests on the fitted dose curve; in most records, active means well fitted inhibition curve with a large enough effect; inconclusive means small, poorly fitted or top-dose-only effect; inactive means no such curve, though single readings can be large or run the other way.

target: Retinaldehyde dehydrogenase 3 (Homo sapiens) (UniProt P47895); assay: qHTS for Inhibitors of the Aldehyde Dehydrogenase Family (ALDH1A3) Validation screen (AID 2061312); conditions: ALDH1A3 enzyme inhibition qHTS validation, fluorescence; series mostly up to 84.7 µM; further: nearly all actives have a fitted effect of over 45% in size

Structure (SMILES)	Potency
O=C1C(Cc2ccc(O)cc2)N2C(=O)CCN(C(=O)NCc3ccccc3)C2CN1Cc1cccc2ccccc12 (configuration not stated)	inactive
O=C(COc1ccc(Cl)cc1)NC1CCC(NC(=O)COc2ccc(Cl)cc2)CC1 (configuration not stated)	inactive
COc1ccc(C(=O)NCc2cc(C(C)C)no2)cc1OC1CCN(C)CC1	inactive
CC(C)n1c(=O)c(C(=O)NC2CC3CCC(C2)N3C[C@@H](O)CN(C)S(C)(=O)=O)cc2ccccc21 (some centres not stated)	inactive
Cn1c2ccc(NC(=O)c3ccccc3)cc2c(=O)n2nc(C(=O)O)cc12	inactive
CCCC(N[C@@H](C)C(=O)N1[C@H](C(=O)O)C[C@@H]2CCCC[C@@H]21)C(=O)OCC (some centres not stated)	inactive
Cn1cc(S(=O)(=O)c2ccc(Cl)cc2)c2cccc(N3CCNCC3)c21	inactive
O=C(NCCN1CCOCC1)c1cc2c(Oc3ccc(NC(=O)C4(C(=O)Nc5ccc(F)cc5)CC4)cc3)ccnc2[nH]1	inactive
CC(=O)NC[C@H]1CN(c2ccc(N3CCSCC3)c(F)c2)C(=O)O1	inactive
COc1ccccc1Oc1ccc(N(Cc2cccnc2)S(=O)(=O)CC(F)(F)F)cc1	inactive
CC(C)C[C@@H](C(=O)N[C@@H](Cc1ccc(OCc2ccccc2)cc1)C(=O)NC(C)(C)C)N(C)Cc1ccc(C(C)(C)C)cc1	inactive
COC(=O)N1CCC(n2ncc3c(N4CCOCC4)nc(-c4ccc(NC(=O)NC5CC5)cc4)nc32)CC1	inactive

target: Retinaldehyde dehydrogenase 3 (Homo sapiens) (UniProt P47895); assay: qHTS for Inhibitors of the Aldehyde Dehydrogenase Family (ALDH1A3) Primary screen (AID 2061315); conditions: ALDH inhibition qHTS; series mostly up to 56 µM

Structure (SMILES)	Potency
c1ccc(-c2ncc(CN3CCN(c4ncccn4)CC3)[nH]2)cc1	inactive
COc1cc2nc(N3CCN(C(=O)COc4c(OC)cccc4C(C)C)CC3)nc(N)c2cc1OC	inactive
O=C(c1ccc(F)cc1)C1CCN(CCn2c(=O)nc3n(c2=O)CCCC3)CC1	inactive
CC(C)(O)c1ccccc1CC[C@@H](SCC1(CC(=O)O)CC1)c1cccc(/C=C/c2ccc3ccc(Cl)cc3n2)c1	inactive
Cc1cc(NC(=O)NCCN2CCC(O)(Cc3ccccc3)CC2)c2ccccc2n1	inactive
CCCCc1ccc(C(=O)Nc2cc(-c3ccc(Cl)cc3)nn2-c2ccc(Cl)cc2)cc1	inactive
CSc1ccc(C(=O)N[C@@H]2CCCC[C@@H]2NC(=O)CNC(=O)c2cc(C(F)(F)F)ccc2NC(=O)NC(C)C)cc1	inactive
NC(=O)CCCSc1nc(N)nc(-c2c(Cl)cc3c4c(cccc24)COC3)n1	inactive
COC(=O)CCc1ccc(OCC(O)CNC(C)C)cc1 (configuration not stated)	inactive
OC(CC1c2ccccc2-c2cncn21)C1CCCCC1 (configuration not stated)	inactive
COc1ccc2c(c1O[C@H]1CCNC1)CCC2	inactive
c1cc(OCCCN2CCCCC2)ccc1CN1CCCCC1	inactive
CCOC(=O)[C@H](CCc1ccccc1)CC1(C(=O)N[C@H]2CCc3ccccc3N(CC(=O)O)C2=O)CCCC1	inactive
O=C(O)c1ccccc1NC(=O)N1CCC(c2ccccc2C(F)(F)F)CC1	inactive
COc1c(F)cccc1C(=O)N1C[C@@H](C)CC[C@H]1CNc1ccc(Br)cn1	inactive
Cn1c(=O)cc(N2CCCC(N)C2)n(Cc2ccccc2C#N)c1=O (configuration not stated)	inactive
O=C(O)c1cc(-c2ccccc2)nc2ccccc12	inactive
CCOC(=O)c1sc(NC(=O)[C@H](C(C)C)n2c(=O)[nH]c3ccccc3c2=O)nc1C	inactive
C[C@H](Nc1cc2c(-c3ccc4c(c3)OCO4)noc2cn1)c1ccccc1	inactive
O=C(O)CC1CCC(c2ccc(NC(=O)c3nnc(Nc4ccc(F)c(F)c4)o3)cc2)CC1 (configuration not stated)	inactive

Structure (SMILES)	Potency
CC(=O)c1ccc2c(c1)[C@H](NC(=O)c1ccc(F)c(Cl)c1)[C@H](O)C(C)(C)O2	inactive
O=C(c1cc(Cc2n[nH]c(=O)c3ccccc23)ccc1F)N1CCCNCC1	inactive
CN[C@@H]1[C@@H](O)[C@@H](O[C@@H]2[C@@H](O)[C@H](O[C@H]3O[C@@H]([C@@H](C)NC)CC[C@H]3N)[C@@H](N)C[C@H]2N)OC[C@]1(C)O	inactive
O=S(=O)(Nc1ccccc1N1CCCCC1)c1ccc(Cl)s1	inactive
CC(C)C(CO)Nc1nc(Nc2cc(N)cc(Cl)c2)c2ncn(C(C)C)c2n1 (configuration not stated)	inactive
CC(C)c1c(NC(=O)Nc2ccc(Cl)cc2)c(=O)n(-c2ccccc2)n1C	inactive
CC[C@H]1OC(=O)[C@H](C)[C@@H](O[C@H]2C[C@@](C)(OC)[C@@H](O)[C@H](C)O2)C(C)[C@@H](O[C@@H]2O[C@H](C)C[C@H](N(C)C)[C@H]2O)[C@](C)(O)C[C@@H](C)CN(C)[C@H](C)[C@@H](O)[C@]1(C)O (some centres not stated)	inactive
CCCSc1nc(NC2CC2c2ccc(F)c(F)c2)c2nnn(C3CC(OCCO)C(O)C3O)c2n1 (configuration not stated)	inactive
O=C1C(Cc2ccc(O)cc2)N2C(=O)CCN(C(=O)NCc3ccccc3)C2CN1Cc1cccc2ccccc12 (configuration not stated)	inactive
O=C(COc1ccc(Cl)cc1)NC1CCC(NC(=O)COc2ccc(Cl)cc2)CC1 (configuration not stated)	inactive
COc1ccc(C(=O)NCc2cc(C(C)C)no2)cc1OC1CCN(C)CC1	inactive
CC(C)n1c(=O)c(C(=O)NC2CC3CCC(C2)N3C[C@@H](O)CN(C)S(C)(=O)=O)cc2ccccc21 (some centres not stated)	inactive
Cn1c2ccc(NC(=O)c3ccccc3)cc2c(=O)n2nc(C(=O)O)cc12	inactive
CCCC(N[C@@H](C)C(=O)N1[C@H](C(=O)O)C[C@@H]2CCCC[C@@H]21)C(=O)OCC (some centres not stated)	inactive
Cn1cc(S(=O)(=O)c2ccc(Cl)cc2)c2cccc(N3CCNCC3)c21	inactive
O=C(NCCN1CCOCC1)c1cc2c(Oc3ccc(NC(=O)C4(C(=O)Nc5ccc(F)cc5)CC4)cc3)ccnc2[nH]1	inactive
CC(=O)NC[C@H]1CN(c2ccc(N3CCSCC3)c(F)c2)C(=O)O1	inactive
COc1ccccc1Oc1ccc(N(Cc2cccnc2)S(=O)(=O)CC(F)(F)F)cc1	inactive
CC(C)C[C@@H](C(=O)N[C@@H](Cc1ccc(OCc2ccccc2)cc1)C(=O)NC(C)(C)C)N(C)Cc1ccc(C(C)(C)C)cc1	inactive
COC(=O)N1CCC(n2ncc3c(N4CCOCC4)nc(-c4ccc(NC(=O)NC5CC5)cc4)nc32)CC1	inactive
